Only some compounds are listed: those with a hit (about 2.9% of all), similar ones and a draw of the others.
PAFAH1B3 FP inh – PAFAH1B3 enzyme inhibitors, primary screen, biochemical, fluorescence polarization, human | Platelet-activating factor acetylhydrolase IB subunit alpha1 (Homo sapiens), Q15102 | AID 492972, 2010 | hit rate 0.28% among 340,000 | inhibition, % at 3.39 µM | recombinant PAFAH1B3, FP-rhodamine probe;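 active = inhibition above the screen-wide average of all tested compounds plus 3 SD, cut at about 25% in these data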;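 note: 0% = enzyme with DMSO only and 100% = wells lacking PAFAH1B3 protein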
Target sequence (Q15102 whole entry, looked up): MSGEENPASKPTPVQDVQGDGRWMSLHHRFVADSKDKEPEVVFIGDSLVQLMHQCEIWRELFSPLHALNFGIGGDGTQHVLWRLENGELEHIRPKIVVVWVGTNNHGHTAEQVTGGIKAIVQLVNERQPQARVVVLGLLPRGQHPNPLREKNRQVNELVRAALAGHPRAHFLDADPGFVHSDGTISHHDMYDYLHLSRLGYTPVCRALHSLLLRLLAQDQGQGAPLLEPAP
LYPLA2 inh – LYPLA2 inhibitors, primary screen, counter-screen for PME1 inhibitor project, biochemical, fluorescence polarization, FP-Rh probe ABPP. Acyl-protein thioesterase 2 (Homo sapiens), O95372. recombinant LYPLA2. inhibition, % at 5.9 µM. hit rate 0.38% among 320,000. AID 2177, 2009;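 active = inhibition above the screen-wide mean plus 3 SD, limit set per campaign, cut at about 26% in these data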;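 note: 0% = LYPLA2 with DMSO and 100% = wells lacking LYPLA2 enzyme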
PAFAH1B2 FP inh – PAFAH1B2 enzyme inhibitors, primary screen, biochemical, fluorescence polarization, human; recombinant PAFAH1B2, FP-rhodamine activity probe; inhibition, % at 3.39 µM; hit rate 1.2% among 340,000;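 active = inhibition above the mean of all tested compounds plus 3 SD, cut at about 24% in these data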;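 note: 0% = enzyme with DMSO and 100% = wells lacking PAFAH1B2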
Target sequence (P68402 whole entry, looked up): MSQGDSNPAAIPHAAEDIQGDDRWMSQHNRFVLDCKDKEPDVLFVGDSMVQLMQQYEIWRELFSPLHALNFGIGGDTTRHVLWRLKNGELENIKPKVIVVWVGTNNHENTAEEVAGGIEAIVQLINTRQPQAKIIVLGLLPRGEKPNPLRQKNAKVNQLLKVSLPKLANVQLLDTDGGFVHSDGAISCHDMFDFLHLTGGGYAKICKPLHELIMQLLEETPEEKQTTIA
PAFAH2 inh – PAFAH2 enzyme inhibitors, primary screen, biochemical, fluorescence polarization, human; Platelet-activating factor acetylhydrolase 2, cytoplasmic (Homo sapiens), Q99487; recombinant PAFAH2, FP-rhodamine activity probe; inhibition, % at 3.39 µM; hit rate 0.99% among 340,000; AID 492956, 2010;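 active = inhibition above the mean over all tested compounds plus 3 SD, cut at about 30% in these data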;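 note: inhibitors block probe labeling of enzyme so polarization drops; 0% = enzyme with DMSO and 100% = wells lacking PAFAH2 protein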
pPAFAH FP inh – pPAFAH enzyme inhibitors, primary screen, biochemical, fluorescence polarization, human; Platelet-activating factor acetylhydrolase (Homo sapiens), Q13093; hit rate 1.5% among 330,000; AID 463082, 2010; inhibition, % at 3.39 µM; recombinant pPAFAH, FP-rhodamine probe fluorescence polarization;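 active = inhibition above the mean inhibition across the screen plus 3 SD, cut at about 25% in these data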;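 note: inhibitors block binding of the rhodamine activity-based probe so polarization drops; 0% = enzyme with DMSO and 100% = wells lacking pPAFAH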
LYPLA1 inh – LYPLA1 inhibitors, primary screen, counter-screen for PME1 inhibitor project, biochemical, fluorescence polarization, FP-Rh probe ABPP; recombinant LYPLA1; inhibition, % at 5.9 µM; hit rate 0.16% among 320,000; AID 2174, 2009;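 active = inhibition above the mean of all tested compounds plus 3 SD, set per campaign, cut at about 14% in these data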;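 note: inhibitors block serine hydrolase probe labeling of LYPLA1 so polarization falls; 0% = enzyme with DMSO and 100% = wells lacking LYPLA1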
Target sequence (O75608 whole entry, looked up): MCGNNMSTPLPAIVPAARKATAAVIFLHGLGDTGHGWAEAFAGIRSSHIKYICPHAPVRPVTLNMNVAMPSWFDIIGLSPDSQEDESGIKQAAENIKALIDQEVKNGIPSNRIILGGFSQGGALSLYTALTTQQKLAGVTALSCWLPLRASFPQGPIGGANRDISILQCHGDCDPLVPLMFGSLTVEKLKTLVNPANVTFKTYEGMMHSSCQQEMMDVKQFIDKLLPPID
pPAFAH confirm – pPAFAH (PLA2G7) enzyme inhibitors, confirmation, biochemical, fluorescence polarization, human; hit rate 72% among 2,300; recombinant pPAFAH, FP-Rh probe fluorescence polarization; inhibition, % at 3.39 µM; AID 463230, 2010; shares compounds with pPAFAH FP inh;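 active = mean inhibition of the triplicate above the hit cutoff set for the earlier primary screen, cut at about 25% in these data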;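 note: 0% = enzyme with DMSO and 100% = wells lacking pPAFAH enzyme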
* hit, by the source's call; x = no result given; ! = repeats disagree.

SMILES | PAFAH1B3 FP inh | LYPLA2 inh | PAFAH1B2 FP inh | PAFAH2 inh | pPAFAH FP inh | LYPLA1 inh | pPAFAH confirm
O=C(O)c1ccccc1NS(=O)(=O)c1ccc(NN=Cc2ccc(F)cc2)c([N+](=O)[O-])c1 | 13.6 | x | 14.2 | 19.0 | 58.4* | x | 77.5*
CC(C)(C)c1ccc(-n2ncc3c2CCCC3NC(=O)CCN2CCCO2)cc1 (stereo unspecified) | 4.0 | -0.7 | 5.2 | 5.4 | 37.3* | 1.7 | 18.5
CN1C(=CC=C2C=C(I)C(=O)C(I)=C2)C(C)(C)c2ccccc21 | -385.6 | x | -247.7 | -333.1 | x | x | x
Oc1ccc(/C=N/Nc2cc(N3CCCC3)nc(N3CCCC3)n2)cc1O | 19.6 | -8.4 | -2.4 | 9.5 | 55.8* | -5.8 | 28.3*
CCOC(=O)/C(C#N)=N/Nc1ccc(S(=O)(=O)N2CCc3ccccc32)cc1 | 10.0 | 0.3 | 13.0 | -0.4 | 14.7 | -0.3 | x
COc1ccccc1CN(C)CC(=O)NC1CCCc2ccccc21 (stereo unspecified) | 8.5 | 7.1 | 2.2 | 2.1 | 2.8 | -0.1 | x
Cc1nnsc1C(=O)N/N=C/c1ccc2ccccc2c1O | 13.1 | 6.3 | 11.0 | 8.3 | 36.3* | 9.5 | 48.2*
CCOC(=O)c1c(NC(=O)/C=C/C(=O)O)sc(C)c1-c1ccc(C)c(C)c1 | 10.4 | -1.2 | -5.2 | -1.0 | 54.0* | -1.1 | 63.4*
CC1CCC(NC(=O)CN2C(=O)C3CC=CCC3C2=O)CC1 (stereo unspecified) | 4.0 | -4.8 | 12.4 | 3.2 | 2.4 | -0.3 | x
C#CCOCCOCCOCCNc1nc(N2CCN(C(=O)CCCCCCCCCCNC(=O)Cn3cc(C[C@@H](C)O)nn3)CC2)nc(N2CCN(C(=O)CCCCCCCCCCNC(=O)[C@@H](CCC(=O)O)n3cc(CCCCCN)nn3)CC2)n1 | -1.5 | 13.0 | 1.1 | -3.8 | 15.4 | -1.5 | x
COc1ccc(NC(=O)COC(=O)COc2ccc(Br)cc2)cc1 | 5.1 | 23.5 | 8.9 | -1.8 | 8.3 | 9.0 | x
Nc1scc2c(C(=O)N/N=C/c3ccc(Cl)cc3)nn(-c3ccccc3)c(=O)c12 | 9.8 | 1.4 | 2.7 | 4.0 | 35.1* | -8.4 | 11.2
Cc1ccc(S(=O)(=O)N(C)C)cc1NC(=O)CN1C(=O)NC(Cc2ccccc2)C1=O (stereo unspecified) | -1.7 | 3.0 | 1.5 | -3.3 | 42.1* | 0.2 | -2.6
CC(C)CCC(CCNCc1ccccn1)c1ccc2c(c1)OCO2 (stereo unspecified) | 0.6 | 5.6 | 4.5 | -8.2 | 1.7 | 4.9 | x
O=C1C(=Cc2ccc(Br)o2)C(=O)c2ccccc21 | 17.7 | 1.5 | 9.1 | 70.5* | 49.9* | -6.6 | 66.2*
COc1ccccc1C(=O)NCCC(=O)Nc1ncccc1O | -0.3 | 1.0 | 5.5 | -4.7 | 4.7 | -2.7 | x
CCCNc1c(F)c(F)c2c(C)c3ccccc3nc2c1F | 11.5 | -7.1 | 6.2 | 19.6 | 34.8* | -0.4 | 19.7
O=C(Oc1ccc(N(C(=O)c2ccncc2)S(=O)(=O)c2ccc(F)cc2)cc1)c1ccncc1 | -1.6 | 6.7 | 4.2 | 7.4 | 5.6 | 4.8 | x
C=CCSc1nnc(CNS(=O)(=O)c2ccc(C)cc2)n1C | 6.0 | -2.1 | -0.6 | -6.7 | -0.9 | -5.0 | x
c1ccc2c(-n3cccn3)cccc2c1 | 7.7 | -2.8 | -1.1 | -1.6 | 2.7 | 2.0 | x
O=S(=O)(Nc1ccc2c(c1)nc1n2CCN(Cc2ccccc2)C1)c1ccc(F)cc1 | 3.2 | -4.1 | 6.2 | -3.4 | 35.5* | -4.5 | 12.4
O=C(NCCc1ccc2c(c1)OCCO2)c1cccc(S(=O)(=O)N2CCCC2)c1 | 9.0 | 0.1 | -0.3 | 6.6 | 35.9* | -1.3 | -5.9
CN(C)C(=O)c1ccc(NC(=O)COC(=O)CC23CC4CC(CC(Br)(C4)C2)C3)cc1 | -0.7 | -2.0 | 9.1 | 1.5 | -4.0 | 2.1 | x
CC(Oc1ccc(-c2nccc(-c3ccccn3)n2)cc1)C(=O)NN (stereo unspecified) | -2.5 | 4.6 | 3.8 | -9.1 | -4.3 | -0.8 | x
O=C(COC(=O)c1c2c(nc3ccccc13)/C(=C/c1cccc([N+](=O)[O-])c1)CCC2)NC1CCS(=O)(=O)C1 (stereo unspecified) | -8.4 | -22.1 | -2.4 | -14.9 | 37.6* | -16.9 | 43.9*
SMILES | PAFAH1B3 FP inh | LYPLA2 inh | PAFAH1B2 FP inh | PAFAH2 inh | pPAFAH FP inh | LYPLA1 inh | pPAFAH confirm
CC(=O)c1c2c3c(cccc3n(C)c1=O)C(=O)c1ccccc1-2 | x | 12.7 | x | x | 10.6 | 1.8 | x
CCOC(=O)c1nn(-c2ccccc2)c(=O)c2c(N)scc12 | 13.7 | -2.9 | 5.5 | 8.7 | 1.3 | -1.9 | x
COCCNC(=O)C(=O)c1cc(C)n(-c2ccc([N+](=O)[O-])cc2)c1C | 0.8 | 0.6 | 1.1 | 1.5 | 36.1* | 2.9 | 28.2*
Cc1ccc(NS(=O)(=O)c2ccc(-c3cnc(C4CC4)o3)cc2)c(C)c1 | 13.7 | 4.3 | 1.9 | 4.2 | 52.9* | -6.6 | 46.1*
CC(C)(C)c1ccc(Oc2cccc(C3CC(=O)C(C4NCCc5ccccc54)C(=O)C3n3cncn3)c2)cc1 (stereo unspecified) | 8.8 | -2.5 | 1.4 | 8.5 | 41.3* | 0.4 | 8.5
CC(CCc1ccccc1)NC(=O)C(=O)NCCc1ccccc1 (stereo unspecified) | 5.5 | 1.5 | 3.5 | 6.2 | 5.8 | 3.7 | x
CC1CC1C(=O)OCC(=O)Nc1ccc(N=Nc2ccccc2)cc1 (stereo unspecified) | 4.5 | 12.7 | 2.8 | 84.5* | 69.2* | -4.3 | 64.6*
O=C(O)COc1ccccc1/C=N/Nc1ccc(S(=O)(=O)Nc2ccc(Cl)cc2)cc1[N+](=O)[O-] | 11.4 | 2.7 | 46.6* | 17.5 | 64.7* | 3.4 | 68.1*
Cc1cc(=O)n2nc(N3CCCC(C(=O)NCCc4ccccc4)C3)sc2n1 (stereo unspecified) | 5.3 | 9.4 | -2.7 | 2.5 | 2.8 | 4.4 | x
Cc1cc(C)n(-c2ccc(C(=O)OCC(=O)c3ccc(Br)s3)cc2)n1 | 4.1 | -0.5 | 2.1 | 50.0* | 35.9* | -6.1 | 27.0*
CCOCCCNC(=O)c1ccc(N2CC3CC(C2)c2cccc(=O)n2C3)c(NC(=O)Nc2cccc(OC)c2)c1 (stereo unspecified) | 3.7 | 0.0 | -1.0 | 15.7 | 66.3* | 3.1 | 65.9*
Cc1sc2ncn(CC(=O)Nc3ccccc3F)c(=O)c2c1-c1ccccc1 | 7.0 | 7.5 | 0.4 | 2.6 | 0.5 | -4.3 | x
CCOC(=O)C1=C(C)N(C[C@@H]2CC[C@@H](Cc3ccc(-c4ccccc4)cc3)O2)C(=O)NC1c1ccc(SCc2ccco2)c([N+](=O)[O-])c1 (stereo partly specified) | 0.0 | x | 1.0 | 4.6 | 56.1* | x | 24.9*
C=Cc1c(C)c2cc3[nH]c(cc4nc(cc5nc(cc1[nH]2)C(C)=C5CCC(=O)O)C(CCC(=O)O)=C4C)c(C)c3C=C | 39.9*! | 17.3 | -0.3 | 60.4*! | 97.2* | 13.7 | 51.1*
N#Cc1c(N2CCCC(O)C2)nc(N)c2c(N)nc3c(c12)CC(=O)N3C12CC3CC(CC(C3)C1)C2 (stereo unspecified) | 51.1* | 0.1 | 45.5* | 46.2* | 44.5* | -2.7 | 21.6
CCN(CC)S(=O)(=O)c1ccc(C(=O)NNC(=O)c2csc(N3CCOCC3)n2)cc1 | 13.3 | 2.9 | -1.4 | 5.0 | 48.2* | 2.9 | 5.0

Screens: PubChem, The Scripps Research Institute Molecular Screening Center
